PubChem BioAssay AID504428 (National Center for Advancing Translational Sciences (NCATS), 2011)
The other results are listed elsewhere or left out. A call without a number means that no potency is given here. The source made the active and inactive calls.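 How the source made its calls: active means compounds that inhibited Clk3 enough in the ten-dose series to give a half-maximal potency; inactive means the rest.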

Biological target: Dual specificity protein kinase CLK3 (Homo sapiens) (UniProt P49761)
Sequence (P49761 whole entry, looked up): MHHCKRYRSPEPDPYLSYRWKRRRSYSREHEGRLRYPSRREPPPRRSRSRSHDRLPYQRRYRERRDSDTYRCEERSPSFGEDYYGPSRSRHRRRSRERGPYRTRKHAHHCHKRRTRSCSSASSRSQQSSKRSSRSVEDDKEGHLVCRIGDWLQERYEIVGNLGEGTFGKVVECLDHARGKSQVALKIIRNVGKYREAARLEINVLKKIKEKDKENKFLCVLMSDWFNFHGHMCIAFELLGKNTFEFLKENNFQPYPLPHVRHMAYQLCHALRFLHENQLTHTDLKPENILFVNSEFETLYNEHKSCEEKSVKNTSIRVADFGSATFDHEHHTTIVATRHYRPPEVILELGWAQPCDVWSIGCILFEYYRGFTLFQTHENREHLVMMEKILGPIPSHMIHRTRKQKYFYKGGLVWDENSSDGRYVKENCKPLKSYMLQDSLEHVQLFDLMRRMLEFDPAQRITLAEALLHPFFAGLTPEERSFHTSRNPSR
Experiment: Kinase Inhibition Study on Inhibitors of CDC-like Kinase 3 (Reaction Biology data)
Settings: recombinant CLK3 kinase assay, 10 uM ATP
Excerpt: NIH Molecular Libraries Probe Production Centers Network [MLPCN] NIH Chemical Genomics Center [NCGC] MLPCN Grant: 1R03MH084827-01 Assay Submitter (PI): Tom Misteli NCGC Assay Overview: Alternative splicing of pre-mRNAs plays a major role in the regulation of eukaryotic gene expression. Alternative splicing is now thought to be one of the primary reasons for the complexity of higher organisms leading to an average of three protein isoforms per gene. Aberrant splicing can lead to a number of diseases and is known to play a role in rare genetic diseases such as progeria syndrome. Hutchinson-Gilford Progeria Syndrome (HGPS) is a pediatric premature aging disease caused by a spontaneous mutation in the lamin A/C (LMNA) gene due to a single point mutation in the lamin A gene effecting 1 in 4 million people. To identify both specific splicing modulators of the lamin A gene as well as general splicing modulators, a cell-based HTS assay was developed using a minigene reporter system (AIDs, 1459 & 1487). […] This AID summarizes the characterization of lead compounds in Clk3.
All kinase reactions were performed using 10 uM ATP in the assay. 100% activity was taken from kinase reactions with DMSO alone (the vehicle used for compound stock solutions).

SMILES	Potency	outcome
c1coc(CCNc2ncnc3ccc(-c4ccc5c(c4)OCO5)cc23)c1	2.02 µM (active)	–
c1nc(N2CCOCC2)c2cc(-c3ccc4c(c3)OCO4)ccc2n1	–	inactive
CN(Cc1cncn1C)c1ncnc2ccc(-c3ccc4c(c3)OCO4)cc12	–	inactive
CC(Nc1ncnc2ccc(-c3ccc4c(c3)OCO4)cc12)c1ccco1 (centres undefined)	15 µM (active)	–
